# Records with an inconclusive call do not appear. Active and inactive are the calls of the source. Rule for the calls, unless noted: active = hit-call score of the fitted dose curve at least 0.9, where 1 is the maximum; inactive = score below 0.9.
# Columns and labels:
# [1] = biological target: Paired box protein Pax-6 (Homo sapiens) (UniProt P26367); experiment: ATG_Pax6_CIS: Attagene CIS-FACTORIAL HepG2 Assay for human Paired Box 6 (PAX6) (AID 2282956); settings: HepG2 CIS-FACTORIAL PAX6 reporter transcription, RNA readout; actives raise or lower the signal
# Chain of Paired box protein Pax-6 (Homo sapiens) (P26367 whole entry, looked up): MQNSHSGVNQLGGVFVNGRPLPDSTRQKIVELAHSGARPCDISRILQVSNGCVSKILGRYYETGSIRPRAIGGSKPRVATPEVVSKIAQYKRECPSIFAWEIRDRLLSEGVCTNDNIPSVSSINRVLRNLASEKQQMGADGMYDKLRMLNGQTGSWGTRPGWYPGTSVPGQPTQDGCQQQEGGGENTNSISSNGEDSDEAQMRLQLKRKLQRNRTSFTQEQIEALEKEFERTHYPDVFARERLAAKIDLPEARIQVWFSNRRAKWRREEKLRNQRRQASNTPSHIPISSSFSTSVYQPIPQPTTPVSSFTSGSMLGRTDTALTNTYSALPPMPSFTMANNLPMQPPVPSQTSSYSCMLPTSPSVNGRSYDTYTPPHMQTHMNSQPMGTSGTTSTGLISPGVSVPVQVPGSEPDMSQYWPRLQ
# How it was run: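 HepG2 cells transiently transfected with cis-promoter-driven multiplexed reporter units sensing endogenous transcription factor activity; 24 h chemical exposure. Reporter mRNA quantified by RT-PCR, 6-FAM labelling, HpaI digestion and capillary electrophoresis; bidirectional fit versus DMSO baseline.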
# [2] = ATG_PXRE_CIS: Attagene CIS-FACTORIAL HepG2 Assay for human Pregnane X Receptor Element (PXRE) (AID 2282957); settings: HepG2 Attagene CIS-FACTORIAL PXRE reporter, mRNA; actives raise or lower the signal
# How it was run: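 Cis-element reporter mRNA in human hepatoma HepG2 cells is measured 24 h post-dosing by RT-PCR, primer-extension labeling and capillary electrophoresis; gain or loss of signal is fitted relative to DMSO.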
# [3] = ATG_PPRE_CIS: Attagene CIS-FACTORIAL HepG2 Assay for human Peroxisome Proliferator-activated Response Element (PPRE) (AID 2282958); settings: HepG2 PPRE cis-element reporter, Attagene transcription factor profiling; actives raise or lower the signal
# How it was run: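 Measured endpoint: PPRE-controlled reporter mRNA, detected by RT-PCR and capillary electrophoresis fluorescence, from transiently transfected HepG2 cells 24 h after dosing. Curves fitted in both directions using DMSO baseline.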
# [4] = ATG_Sox_CIS: Attagene CIS-FACTORIAL HepG2 Assay for human SRY-box transcription factor (SOX) (AID 2282960); settings: HepG2 Attagene cis-factorial SOX reporter, mRNA; actives raise or lower the signal
# How it was run: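 Gain- or loss-of-signal endpoint, fitted bidirectionally with DMSO as negative control. Based on reporter mRNA from transfected HepG2 cells harvested 24 h post-treatment and quantified via RT-PCR and capillary electrophoresis.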
# [5] = biological target: Transcription factor Sp1 (Homo sapiens) (UniProt P08047); experiment: ATG_Sp1_CIS: Attagene CIS-FACTORIAL HepG2 Assay for human Specificity Protein 1 (Sp1) (AID 2282961); settings: HepG2 Sp1 cis-reporter transcription, actives raise or lower the signal
# Chain of Transcription factor Sp1 (Homo sapiens) (P08047 whole entry, looked up, the tested form may be a part): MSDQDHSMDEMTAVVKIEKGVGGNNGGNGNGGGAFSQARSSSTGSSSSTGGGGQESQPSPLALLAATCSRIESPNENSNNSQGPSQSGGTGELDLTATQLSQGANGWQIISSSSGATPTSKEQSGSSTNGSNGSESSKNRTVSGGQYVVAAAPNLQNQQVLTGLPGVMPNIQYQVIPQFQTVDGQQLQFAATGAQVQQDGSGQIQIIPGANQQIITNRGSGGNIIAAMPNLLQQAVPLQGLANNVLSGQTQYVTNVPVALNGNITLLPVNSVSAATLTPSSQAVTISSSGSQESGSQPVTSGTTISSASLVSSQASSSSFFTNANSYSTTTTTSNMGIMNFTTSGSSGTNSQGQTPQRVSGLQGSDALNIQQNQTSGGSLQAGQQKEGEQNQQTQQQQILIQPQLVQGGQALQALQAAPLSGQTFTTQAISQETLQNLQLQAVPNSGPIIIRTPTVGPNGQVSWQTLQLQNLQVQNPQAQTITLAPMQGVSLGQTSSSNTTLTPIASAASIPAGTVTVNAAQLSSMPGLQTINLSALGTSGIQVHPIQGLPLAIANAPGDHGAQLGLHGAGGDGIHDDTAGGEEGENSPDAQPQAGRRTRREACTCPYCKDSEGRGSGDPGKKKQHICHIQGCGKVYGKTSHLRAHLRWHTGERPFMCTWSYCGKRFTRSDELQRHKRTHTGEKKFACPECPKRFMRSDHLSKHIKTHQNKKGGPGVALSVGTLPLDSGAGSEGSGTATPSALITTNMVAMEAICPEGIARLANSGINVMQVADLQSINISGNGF
# How it was run: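 Endpoint reflects endogenous Sp1 transcriptional activity, not an exogenous fusion protein: HepG2 cells with transfected cis-regulated reporters, 24 h dosing, RT-PCR/capillary electrophoresis mRNA read-out, DMSO-normalised bidirectional fit.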
# [6] = biological target: Signal transducer and activator of transcription 3 (Homo sapiens) (UniProt P40763); experiment: ATG_STAT3_CIS: Attagene CIS-FACTORIAL HepG2 Assay for human Signal Transducer and Activator of Transcription 3 (STAT3) (AID 2282963); settings: HepG2, Attagene cis-factorial STAT3 reporter transcription; actives raise or lower the signal
# Chain of Signal transducer and activator of transcription 3 (Homo sapiens) (P40763 whole entry, looked up): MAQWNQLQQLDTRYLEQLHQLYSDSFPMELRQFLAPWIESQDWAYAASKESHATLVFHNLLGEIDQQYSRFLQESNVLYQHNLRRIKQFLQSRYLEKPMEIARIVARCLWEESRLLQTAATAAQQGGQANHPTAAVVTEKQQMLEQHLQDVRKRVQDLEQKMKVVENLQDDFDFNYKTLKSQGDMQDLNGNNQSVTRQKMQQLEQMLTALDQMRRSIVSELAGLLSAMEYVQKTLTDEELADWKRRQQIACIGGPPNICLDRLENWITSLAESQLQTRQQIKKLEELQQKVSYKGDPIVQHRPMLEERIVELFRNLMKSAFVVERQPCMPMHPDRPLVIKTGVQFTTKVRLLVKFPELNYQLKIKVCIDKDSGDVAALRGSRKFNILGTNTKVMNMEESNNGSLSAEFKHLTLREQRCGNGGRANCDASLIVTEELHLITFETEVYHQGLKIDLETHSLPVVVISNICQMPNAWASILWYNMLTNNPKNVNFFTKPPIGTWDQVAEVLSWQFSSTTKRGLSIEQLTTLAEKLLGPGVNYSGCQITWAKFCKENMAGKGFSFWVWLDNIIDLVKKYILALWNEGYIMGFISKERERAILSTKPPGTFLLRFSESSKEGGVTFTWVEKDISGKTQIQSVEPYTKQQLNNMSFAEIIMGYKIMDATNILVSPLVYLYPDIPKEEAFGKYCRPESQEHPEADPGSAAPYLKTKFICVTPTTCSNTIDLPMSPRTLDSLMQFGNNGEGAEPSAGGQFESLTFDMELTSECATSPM
# How it was run: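 Transcript-level reporter assay. HepG2 transient MRTU transfection, 24 h exposure, fluorescence detection after RT-PCR and CE; DMSO baseline.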
# [7] = ATG_TA_CIS: Attagene CIS-FACTORIAL HepG2 Assay for human TA Basal Promoter (AID 2282964); settings: HepG2 Attagene CIS-factorial TA basal promoter reporter; actives raise or lower the signal
# How it was run: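 HepG2 cells transiently transfected with multiple reporter units under cis promoter elements, reporting endogenous transcription factor activity; this endpoint tracks the TA basal promoter as background control. Reporter mRNA after 24 h dosing measured by RT-PCR/capillary electrophoresis; bidirectional fits versus DMSO.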
# [8] = ATG_TCF_b_cat_CIS: Attagene CIS-FACTORIAL HepG2 Assay for human T-Cell-Factor with beta-catenin (TCF/b-cat) (AID 2282965); settings: HepG2 TCF/beta-catenin cis-reporter transcription, actives raise or lower the signal
# How it was run: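 In this cis-format system, transfected HepG2 cells report endogenous transcription factor activity. Readout after 24 h exposure is reporter transcript abundance from RT-PCR and capillary electrophoresis, analysed for gain or loss of signal versus DMSO.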
# [9] = ATG_TAL_CIS: Attagene CIS-FACTORIAL HepG2 Assay for human TAL Basal Promoter (AID 2282966); settings: HepG2 Attagene cis-factorial TAL promoter reporter; actives raise or lower the signal;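 note: background control endpoint measuring basal TAL promoter reporter mRNA not a specific factor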
# How it was run: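 In this cell-based multiplex, HepG2 liver cells bearing cis-promoter reporter constructs are dosed for 24 hours. Total RNA is reverse-transcribed and amplified, labelled fragments are sized by capillary electrophoresis, and signal changes are fitted bidirectionally versus DMSO.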
# [10] = ATG_TGFb_CIS: Attagene CIS-FACTORIAL HepG2 Assay for human Transforming Growth Factor (TGF) (AID 2282967); settings: HepG2 Attagene CIS TGFb reporter, mRNA transcription; actives raise or lower the signal
# How it was run: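 HepG2 cells transiently transfected with cis-promoter-driven multiple reporter units measure endogenous TF activity; reporter mRNA quantified at 24 h by RT-PCR, FAM labeling, HpaI digestion and capillary electrophoresis. Bidirectional fit vs DMSO.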
# [11] = biological target: X-box-binding protein 1 (Homo sapiens) (UniProt P17861); experiment: ATG_Xbp1_CIS: Attagene CIS-FACTORIAL HepG2 Assay for human X-box Binding Protein 1 (XBP1) (AID 2282972); settings: HepG2 XBP1 cis-element reporter, Attagene multiplex; actives raise or lower the signal
# Chain of X-box-binding protein 1 (Homo sapiens) (P17861 whole entry, looked up): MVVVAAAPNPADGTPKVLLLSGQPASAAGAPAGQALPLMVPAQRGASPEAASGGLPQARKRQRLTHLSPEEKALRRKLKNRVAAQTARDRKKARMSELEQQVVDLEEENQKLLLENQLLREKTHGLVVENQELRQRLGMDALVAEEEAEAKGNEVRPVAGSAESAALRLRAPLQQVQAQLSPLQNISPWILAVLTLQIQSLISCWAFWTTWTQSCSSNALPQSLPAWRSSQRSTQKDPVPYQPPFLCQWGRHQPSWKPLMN
# How it was run: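 HepG2 cells transiently transfected with multiple cis-element reporter units report endogenous TF activity; 24 h exposure, then reporter mRNA measured by RT-PCR, 6-FAM labelling, HpaI digestion and capillary electrophoresis. Bidirectional fitting versus DMSO.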
# [12] = ATG_RORE_CIS: Attagene CIS-FACTORIAL HepG2 Assay for human RAR-related Orphan Receptor Element (RORE) (AID 2282959); settings: HepG2 Attagene cis-factorial RORE reporter, mRNA; actives raise or lower the signal
# How it was run: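 Transiently transfected HepG2 reporter cells were treated 24 h. Reporter transcripts were detected by RT-PCR and capillary electrophoresis, with bidirectional fitting against DMSO.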
# [13] = ATG_SREBP_CIS: Attagene CIS-FACTORIAL HepG2 Assay for human Sterol Regulatory Element Binding (SREBP) (AID 2282962); settings: HepG2 Attagene cis-factorial SREBP reporter, mRNA; actives raise or lower the signal
# How it was run: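 HepG2 cells transiently transfected with multiplexed cis-promoter reporter units sensing endogenous transcription factors; reporter mRNA measured 24 h after dosing by RT-PCR, 6-FAM labeling, HpaI digestion and capillary electrophoresis. Bidirectional fit versus DMSO.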
# [14] = ATG_VDRE_CIS: Attagene CIS-FACTORIAL HepG2 Assay for human Vitamin D Receptor Element (VDRE) (AID 2282968); settings: HepG2 VDRE cis-reporter transcription, actives raise or lower the signal
# How it was run: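 RT-PCR/CE readout of reporter mRNA; HepG2, transient transfection, 24 h dosing; DMSO baseline; bidirectional analysis.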
# [15] = biological target: Nuclear receptor subfamily 1 group I member 3 (Homo sapiens) (UniProt Q14994); experiment: ATG_CAR_TRANS: Attagene TRANS-FACTORIAL HepG2 Assay for human Constitutive Androstane Receptor (CAR) (AID 2282969; active = hit-call score of the fitted dose curve at least 0.9, where 1 is the maximum;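 note: activators raise reporter mRNA above DMSO so AC50 marks induction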); settings: HepG2 Attagene TRANS-FACTORIAL CAR reporter
# Chain of Nuclear receptor subfamily 1 group I member 3 (Homo sapiens) (Q14994 whole entry, looked up, the tested form may be a part): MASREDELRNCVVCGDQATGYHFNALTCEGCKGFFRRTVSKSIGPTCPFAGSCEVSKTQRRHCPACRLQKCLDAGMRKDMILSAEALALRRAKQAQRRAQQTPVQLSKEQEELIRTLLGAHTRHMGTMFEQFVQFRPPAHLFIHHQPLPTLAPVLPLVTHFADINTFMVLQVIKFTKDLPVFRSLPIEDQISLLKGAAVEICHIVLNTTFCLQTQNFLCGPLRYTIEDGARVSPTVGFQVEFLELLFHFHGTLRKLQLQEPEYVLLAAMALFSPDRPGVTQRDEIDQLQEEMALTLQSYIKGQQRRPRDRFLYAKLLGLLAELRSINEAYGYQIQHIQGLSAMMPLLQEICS
# How it was run: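 HepG2 cells transiently transfected with multiplexed GAL4-UAS reporter units expressing chimeric NR-Gal4 proteins; compound exposure 24 h. Reporter mRNA measured by RT-PCR, 6-FAM labelling, HpaI digestion and capillary electrophoresis; gain-of-signal fitted against DMSO baseline.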
# [16] = biological target: Steroid hormone receptor ERR1 (Homo sapiens) (UniProt P11474); experiment: ATG_ERRa_TRANS: Attagene TRANS-FACTORIAL HepG2 Assay for human Estrogen-Related Receptor alpha (ERRa) (AID 2282971; active = hit-call score of the fitted dose curve at least 0.9, where 1 is the maximum); settings: HepG2 Attagene TRANS reporter, ERRa transactivation
# Chain of Steroid hormone receptor ERR1 (Homo sapiens) (P11474 whole entry, looked up, the tested form may be a part): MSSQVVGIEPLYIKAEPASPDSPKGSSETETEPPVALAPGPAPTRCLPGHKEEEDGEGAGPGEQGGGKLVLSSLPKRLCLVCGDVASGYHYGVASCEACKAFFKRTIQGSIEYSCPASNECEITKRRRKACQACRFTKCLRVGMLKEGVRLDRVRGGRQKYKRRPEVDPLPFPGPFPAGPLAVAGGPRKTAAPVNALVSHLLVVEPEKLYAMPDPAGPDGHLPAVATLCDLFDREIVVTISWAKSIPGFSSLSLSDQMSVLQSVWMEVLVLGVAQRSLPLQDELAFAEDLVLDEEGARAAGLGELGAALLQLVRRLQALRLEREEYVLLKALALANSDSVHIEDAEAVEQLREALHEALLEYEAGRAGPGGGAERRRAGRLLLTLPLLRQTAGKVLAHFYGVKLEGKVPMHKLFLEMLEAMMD
# How it was run: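 Transfected HepG2, 24 h dosing, ERRa-Gal4 chimera driving GAL4-UAS reporter. Readout: reporter mRNA via RT-PCR plus capillary electrophoresis (fluorescence). Positive direction vs DMSO control.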
# [17] = ATG_M_19_TRANS: Attagene TRANS-FACTORIAL HepG2 Assay for M19 Transcription Factor (Internal Marker) (AID 2282974; active = hit-call score of the fitted dose curve at least 0.9, where 1 is the maximum); settings: HepG2 Attagene TRANS-FACTORIAL M19 internal marker reporter
# How it was run: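 Using RT-PCR and capillary electrophoresis, reporter mRNA from transiently transfected human HepG2 cells was quantified following 24 h exposure; activity was fitted in the positive direction against DMSO.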
# [18] = biological target: Estrogen-related receptor gamma (Homo sapiens) (UniProt P62508); experiment: ATG_ERRg_TRANS: Attagene TRANS-FACTORIAL HepG2 Assay for human Estrogen-Related Receptor gamma (ERRg) (AID 2282977; active = hit-call score of the fitted dose curve at least 0.9, where 1 is the maximum;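 note: hits increase reporter signal over DMSO so potencies reflect activators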); settings: HepG2 Attagene TRANS reporter, ERRg transactivation
# Chain of Estrogen-related receptor gamma (Homo sapiens) (P62508 whole entry, looked up, the tested form may be a part): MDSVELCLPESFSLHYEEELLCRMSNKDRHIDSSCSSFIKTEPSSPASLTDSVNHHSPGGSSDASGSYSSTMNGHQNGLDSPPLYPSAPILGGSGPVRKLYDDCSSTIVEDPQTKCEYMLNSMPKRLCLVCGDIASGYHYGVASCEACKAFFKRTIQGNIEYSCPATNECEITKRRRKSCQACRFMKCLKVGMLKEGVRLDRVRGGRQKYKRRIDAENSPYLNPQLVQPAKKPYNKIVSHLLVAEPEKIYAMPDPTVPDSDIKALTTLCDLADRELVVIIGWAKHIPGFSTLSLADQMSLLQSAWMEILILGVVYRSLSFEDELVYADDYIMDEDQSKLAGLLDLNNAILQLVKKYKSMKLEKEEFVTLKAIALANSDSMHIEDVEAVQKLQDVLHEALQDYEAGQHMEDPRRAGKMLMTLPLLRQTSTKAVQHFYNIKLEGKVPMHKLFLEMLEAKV
# How it was run: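 Transfect HepG2 with multiple GAL4-UAS reporter transcription units; dose chemicals 24 h; isolate RNA, reverse-transcribe with oligo(dT), PCR-amplify, label with 6-FAM, digest with HpaI; size fragments by capillary electrophoresis. DMSO serves as negative control.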
# [19] = biological target: Glucocorticoid receptor (Homo sapiens) (UniProt P04150); experiment: ATG_GR_TRANS: Attagene TRANS-FACTORIAL HepG2 Assay for human Glucocorticoid Receptor (GR) (AID 2282978; active = hit-call score of the fitted dose curve at least 0.9, where 1 is the maximum;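 note: activators score as hits since higher reporter transcript over DMSO is fitted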); settings: HepG2 Attagene TRANS GR reporter, mRNA transcription
# Chain of Glucocorticoid receptor (Homo sapiens) (P04150 whole entry, looked up, the tested form may be a part): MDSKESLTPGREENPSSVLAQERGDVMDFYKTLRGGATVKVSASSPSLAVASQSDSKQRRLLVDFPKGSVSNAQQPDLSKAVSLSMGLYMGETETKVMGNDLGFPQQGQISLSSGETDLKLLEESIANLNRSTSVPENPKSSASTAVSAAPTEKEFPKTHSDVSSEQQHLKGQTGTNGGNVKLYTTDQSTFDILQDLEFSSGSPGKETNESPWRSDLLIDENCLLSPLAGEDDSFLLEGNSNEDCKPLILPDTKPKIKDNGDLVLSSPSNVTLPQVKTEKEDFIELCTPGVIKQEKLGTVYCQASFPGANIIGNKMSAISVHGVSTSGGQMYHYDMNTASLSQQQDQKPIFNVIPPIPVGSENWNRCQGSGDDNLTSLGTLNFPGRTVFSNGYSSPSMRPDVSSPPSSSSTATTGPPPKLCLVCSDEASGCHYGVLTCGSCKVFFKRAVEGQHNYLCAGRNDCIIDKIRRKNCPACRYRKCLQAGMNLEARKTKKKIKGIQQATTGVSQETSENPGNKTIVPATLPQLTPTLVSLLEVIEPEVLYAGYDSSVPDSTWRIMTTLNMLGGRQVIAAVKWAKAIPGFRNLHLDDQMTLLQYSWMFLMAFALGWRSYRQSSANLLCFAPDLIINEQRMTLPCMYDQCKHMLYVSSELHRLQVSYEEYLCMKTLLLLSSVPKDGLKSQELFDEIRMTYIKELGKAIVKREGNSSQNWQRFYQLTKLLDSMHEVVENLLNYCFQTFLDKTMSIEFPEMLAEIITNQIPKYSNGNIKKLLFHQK
# How it was run: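 Exogenous NR-GAL4 fusion activity was assessed through induced GAL4-UAS reporter transcripts in transfected human HepG2 cells, quantified after 24 h by RT-PCR and fluorescent capillary electrophoresis with DMSO as baseline.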
smiles,measurement,setting,value
CCCC(C)=O,outcome,[1],inactive
same,outcome,[2],inactive
same,outcome,[3],inactive
same,outcome,[4],inactive
same,outcome,[5],inactive
same,outcome,[6],inactive
same,outcome,[7],inactive
same,outcome,[8],inactive
same,outcome,[9],inactive
same,outcome,[10],inactive
same,outcome,[11],inactive
CC(=O)c1ccccn1,outcome,[1],inactive
same,outcome,[2],inactive
same,outcome,[12],inactive
same,outcome,[4],inactive
same,outcome,[5],inactive
same,outcome,[13],inactive
same,outcome,[6],inactive
same,outcome,[7],inactive
same,outcome,[8],inactive
same,outcome,[9],inactive
same,outcome,[10],inactive
same,outcome,[14],inactive
COc1ccc(COC(C)=O)cc1,outcome,[1],inactive
same,outcome,[2],inactive
same,outcome,[12],inactive
same,outcome,[4],inactive
same,outcome,[5],inactive
same,outcome,[13],inactive
same,outcome,[6],inactive
same,outcome,[7],inactive
same,outcome,[8],inactive
same,outcome,[9],inactive
same,outcome,[10],inactive
same,outcome,[14],inactive
same,outcome,[15],inactive
same,outcome,[16],inactive
same,outcome,[11],inactive
same,outcome,[17],inactive
same,outcome,[18],inactive
CCC(C)=O,outcome,[1],inactive
same,outcome,[2],inactive
same,outcome,[12],inactive
same,outcome,[4],inactive
same,outcome,[5],inactive
same,outcome,[13],inactive
same,outcome,[6],inactive
same,outcome,[7],inactive
same,outcome,[8],inactive
same,outcome,[9],inactive
same,outcome,[10],inactive
same,outcome,[14],inactive
same,outcome,[11],inactive
same,outcome,[18],inactive
same,outcome,[19],inactive
CCCCCCC(C)Nc1ccc(Nc2ccccc2)cc1 (stereo unspecified),outcome,[1],inactive
same,AC50,[2],1.78 µM (active)
same,outcome,[3],inactive
same,outcome,[4],inactive
same,outcome,[5],inactive
same,outcome,[6],inactive
same,outcome,[7],inactive
same,outcome,[10],inactive
same,AC50,[14],2.32 µM (active)
same,outcome,[11],inactive
same,outcome,[19],inactive
O=C(O)CCCCCCCCCCCC(=O)O,outcome,[1],inactive
same,outcome,[2],inactive
same,outcome,[12],inactive
same,outcome,[4],inactive
same,outcome,[5],inactive
same,outcome,[13],inactive
same,outcome,[6],inactive
same,outcome,[7],inactive
same,outcome,[8],inactive
same,outcome,[9],inactive
same,outcome,[10],inactive
same,outcome,[14],inactive
same,outcome,[16],inactive
same,outcome,[11],inactive
same,outcome,[17],inactive
CS(=O)(=O)OCCCCOS(C)(=O)=O,outcome,[1],inactive
same,AC50,[2],55.8 µM (active)
same,outcome,[12],inactive
same,outcome,[4],inactive
same,outcome,[5],inactive
same,outcome,[13],inactive
same,outcome,[6],inactive
same,outcome,[7],inactive
same,outcome,[8],inactive
same,outcome,[9],inactive
same,outcome,[10],inactive
same,outcome,[14],inactive
same,outcome,[11],inactive
same,outcome,[17],inactive
Cc1ccc(S(=O)(=O)Oc2ccc(N=Nc3ccc(-c4ccc(N=Nc5c(O)ccc6cc(S(=O)(=O)O)cc(S(=O)(=O)O)c56)c(C)c4)cc3C)cc2)cc1,outcome,[1],inactive
same,AC50,[2],4.91 µM (active)
same,outcome,[3],inactive
same,outcome,[4],inactive
same,outcome,[13],inactive
same,outcome,[6],inactive
same,outcome,[7],inactive
same,outcome,[8],inactive
same,outcome,[9],inactive
same,AC50,[10],40.6 µM (active)
same,AC50,[14],14.1 µM (active)
same,outcome,[15],inactive
same,outcome,[16],inactive
same,outcome,[11],inactive
same,outcome,[17],inactive
same,outcome,[18],inactive
same,outcome,[19],inactive
CCC(=O)OCCOc1ccccc1,outcome,[1],inactive
same,outcome,[2],inactive
same,outcome,[12],inactive
same,outcome,[4],inactive
same,outcome,[5],inactive
same,outcome,[13],inactive
same,outcome,[6],inactive
same,outcome,[7],inactive
same,outcome,[8],inactive
same,outcome,[9],inactive
same,outcome,[10],inactive
same,outcome,[14],inactive
same,outcome,[11],inactive
same,outcome,[17],inactive

# Reference: PubChem BioAssay (EPA / NIEHS)
